Results on 14 compounds are retold here after the supplement of paper PMC6522484.

Molecules are shown by their SMILES. ± gives the standard deviation of the averaged measurements.

Experiment [1] deals with DLD1. Put plainly: cell viability (CellTiter-Glo) relative to plate median (fraction of plate median); higher = more viable cells. To be noted: 5 µM; treatment time 24 h; reporter: 7TFP. The essentials:
(§1)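 Normalisation used webcellHTS2 in additive mode without log transformation, scaling each well's luminescence to the plate median. The luminescence was firefly luciferase or CellTiterGlo, read on a Tecan F500 from parallel plates of colorectal cancer cells stably transduced with lentiviral TCF/Wnt firefly luciferase reporters. Those cells had been given library compounds at a final 5 µM for 24 h, and two independent replicates were averaged.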
(In general: Cellular ATP, detected with luciferase, serves as a proxy for viable cell number.)

Another experiment deals with HCT116. The description is as above. To be noted: 5 µM; treatment time 24 h; reporter: TCF4/Wnt. The essentials:
as §1

Experiment [2] concerns SW480. The experiment is described as above. To be noted: 5 µM; treatment time 24 h; reporter: 7TFP. The essentials:
as §1

Experiment [3] has as its system DLD1. Put plainly: TCF/Wnt firefly luciferase reporter signal relative to plate median (fraction of plate median); higher = higher Wnt reporter signal. To be noted: 5 µM; treatment time 24 h; reporter: 7TFP. The essentials:
as §1

Experiment [4] has as its system SW480. The experiment is described as above. To be noted: 5 µM; treatment time 24 h; reporter: 7TFP. The essentials:
as §1

As for `COc1cccc2c1C(=O)c1c(O)c3c(c(O)c1C2=O)C[C@@](O)(C(=O)CO)C[C@@H]3O[C@H]1C[C@H](N)[C@@H](O)[C@H](C)O1`, the cell viability in the experiment with DLD1 [1] worked out at 1.03 ± 0.028; in the experiment on HCT116, 0.589 ± 0.19; in the experiment on SW480 [2], 1.11 ± 0.13. Besides, the results for the “TCF/Wnt firefly luciferase reporter signal” value with DLD1 [3] and in the experiment with SW480 [4] were 1.16 ± 0.014 and 0.727 ± 0.082, respectively.
As to `NCCCCN`, the cell viability amounted to 0.96 ± 0.047 with DLD1 [1], 0.983 ± 0.02 with HCT116 and 0.97 ± 0.057 in the experiment on SW480 [2]. For the same compound, the results for the “TCF/Wnt firefly luciferase reporter signal” value with DLD1 [3] and in the experiment with SW480 [4] were 1.18 ± 0.15 and 1.1 ± 0.05, respectively.
Consider `CC(=O)O[C@@H]1C[C@H]2C(C)(C)[C@@H](O)CC[C@]2(C)[C@H]2CC[C@@]3(C)[C@H](c4ccoc4)OC(=O)[C@H]4O[C@]43[C@@]21C` [beta-DIHYDROGEDUNOL], for which the figures for the cell viability in the experiment with DLD1 [1], in the experiment with HCT116 and in the experiment on SW480 [2] were 0.978 ± 0.028, 1.08 ± 0.078 and 0.984 ± 0.021, respectively. The figures for the “TCF/Wnt firefly luciferase reporter signal” value in the experiment on DLD1 [3] and in the experiment with SW480 [4] were 1.02 ± 0.035 and 1.12 ± 0.085, respectively.
In the case of `O=C(O)CCC(=O)c1ccc(-c2ccccc2)cc1`, the cell viability amounted to 1.04 ± 0.073 in the experiment with DLD1 [1], 0.947 ± 0.12 with HCT116 and 0.962 ± 0.018 in the experiment on SW480 [2]. Besides, the entries for the “TCF/Wnt firefly luciferase reporter signal” value in the experiment on DLD1 [3] and with SW480 [4] were 1 ± 0.095 and 1.04, respectively.
Regarding `CC1(C)CC[C@]2(C(=O)O)CC[C@]3(C)C(=CCC4[C@@]5(C)CC[C@@H](O)C(C)(C)C5CC[C@]43C)C2C1` (stereo not given in full), the cell viability in the experiment with DLD1 [1] stood at 0.967 ± 0.032; in the experiment with HCT116, 1.11 ± 0.092; with SW480 [2] it was 1.08 ± 0.014. For the same compound, the “TCF/Wnt firefly luciferase reporter signal” value turned out to be 0.955 ± 0.093 with DLD1 [3] and 0.9805 ± 0.005 in the experiment on SW480 [4].
For `CCN(Cc1ccncc1)C(=O)C(CO)c1ccccc1` (stereo not given), the cell viability stood at 0.9915 ± 0.0035 in the experiment on DLD1 [1], 0.976 ± 0.048 in the experiment with HCT116 and 1.04 ± 0.021 with SW480 [2]. Moreover, the “TCF/Wnt firefly luciferase reporter signal” value is 1.04 ± 0.057 in the experiment with DLD1 [3] and 1.08 ± 0.078 in the experiment on SW480 [4].
For `CC(=O)O[C@@H]1CC2C(C)(C)C(=O)C3OC3[C@]2(C)C2CC[C@@]3(C)[C@H](c4ccoc4)OC(=O)C4OC43[C@@]21C` (stereo not given in full), the cell viability in the experiment with DLD1 [1] stood at 1.06 ± 0.014; in the experiment with HCT116, 1.1 ± 0.085; in the experiment with SW480 [2], 1.02 ± 0.035. In addition, the “TCF/Wnt firefly luciferase reporter signal” value was determined as 1.02 ± 0.057 with DLD1 [3] and 0.864 ± 0.078 in the experiment on SW480 [4].
On the same counts, the results for `CC1=C(C(=O)O)N2C(=O)[C@@H](NC(=O)[C@H](N)c3ccccc3)[C@H]2SC1` are 1 ± 0.065, 1.02 ± 0.082, 0.983 ± 0.025, 0.991 ± 0.056 and 1.015 ± 0.0071.
On the same counts, the results for `O=c1[nH]cnc2c1ncn2[C@@H]1O[C@H](CO)[C@@H](O)[C@H]1O` [Inosin] are 0.943 ± 0.12, 0.91 ± 0.15, 0.971 ± 0.013, 0.67 ± 0.24 and 0.999 ± 0.13.
Take `C=C(C)[C@H]1COc2cc3oc(=O)ccc3cc2O1`: the cell viability with DLD1 [1] is 1.1 ± 0.17; in the experiment with HCT116, 0.968 ± 0.026; with SW480 [2], 1.09 ± 0.057. Moreover, the “TCF/Wnt firefly luciferase reporter signal” value with DLD1 [3] amounted to 1.06 ± 0.092; in the experiment with SW480 [4], 1.1 ± 0.042.
For `O=C(O)CCCN1C(=O)c2cccc3cccc(c23)C1=O`, in that order: 0.994 ± 0.08, 1.04 ± 0.035, 0.995 ± 0.05, 0.96 ± 0.011 and 0.957 ± 0.047.
On to `CC12CCC(CC1=O)C2(C)C` (stereo not given), for which the cell viability with DLD1 [1] amounted to 0.974 ± 0.037; in the experiment with HCT116, 0.941 ± 0.2; with SW480 [2], 1.04 ± 0.05. Further, the “TCF/Wnt firefly luciferase reporter signal” value is 1.02 ± 0.061 with DLD1 [3] and 0.969 ± 0.14 with SW480 [4].
For `COc1cc2cc3c4cc(OC)c(OC)cc4cc[n+]3c(C)c2cc1OC`, in that order: 1 ± 0.067, 0.959 ± 0.013, 0.9305 ± 0.00071, 1.05 ± 0.16 and 1.01 ± 0.097.
In the case of `C[C@H]1O[C@@H](O[C@H]2[C@@H](O)C[C@H](O[C@H]3[C@@H](O)C[C@H](O[C@H]4CC[C@@]5(C)[C@H](CC[C@@H]6[C@@H]5C[C@@H](O)[C@]5(C)[C@@H](C7=CC(=O)OC7)CC[C@]65O)C4)O[C@@H]3C)O[C@@H]2C)C[C@H](O)[C@@H]1O`, the cell viability in the experiment with DLD1 [1] amounted to 0.838 ± 0.068; with HCT116 it was 0.282 ± 0.23; with SW480 [2], 0.855 ± 0.053. Also, the results for the “TCF/Wnt firefly luciferase reporter signal” value in the experiment with DLD1 [3] and in the experiment with SW480 [4] were 0.151 ± 0.15 and 0.221 ± 0.094, respectively.
